Only some compounds are listed: those with a hit (about 9.3% of all), similar ones and a draw of the others.
M1 agonist – M1 muscarinic receptor agonism; 64,000 tested, 3% active; AID 626; CHO-M1 cells, Fluo-4 calcium fluorescence, agonist mode; stronger effect = higher value; B-score at 10 µM;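 active = fluorescence rise, raw or as B-score row- and column-corrected plate score, outside the 99.7% band of its plate's samples, either direction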
Autofluor 339 – intrinsic fluorescence of library compounds, ex339/em460 – biochemical, MLSMR library, data from DPM-DC assay, artefact control, profiling panel | AID 709 | 65,000 tested, 5.5% active | compound autofluorescence, ex339/em460 nm, NADH buffer; stronger effect = higher value; 1 = no-compound wells, NADH background | fluorescence fold increase at 10 µM;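 active = at 10 µM, mean starting fluorescence two-fold or more over control wells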;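 also: signal is the first read of a kinetic run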
mHtt clearance – compounds clearing mutant huntingtin protein | 47,000 tested, 0.42% active | inhibition, % at 1.5 µM | HeLa Exon1htt(103Q)mCFP, aggregate imaging; zero = plate's median compound well;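 active = inhibition of aggregate fluorescence above about 70%, also judged a hit by eye on the cell image, limit read from the data, passing the limit was not always enough; inconclusive = no rule stated for this call; inactive = not judged a hit on image review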;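 also: cells exposed to compound for three days before fixation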
A340 absorber – absorbance at 340 nm | compound absorbance at 340 nm, fold over control | fold change at 10 µM | 65,000 tested, under 10 active;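 active = at 10 µM dose, initial 340 nm absorbance at least 2 fold that of control wells; inactive = change under 2 fold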;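 also: initial absorbance extrapolated from kinetic A340 decline of NADH oxidation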
NADH enzymes – inhibitors of enzymes used to reach an NAD/NADH endpoint. coupled PK/LDH NADH assays, four targets. IC50, µM (top dose mostly 10 µM), for the others: top-dose inhibition. 65,000 tested, 0.02% active. AID 774;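 active = single-dose screening hits from any of four coupled enzyme assays that gave an IC50 when retested across doses; inconclusive = no clear call, values can overlap the other calls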;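 also: the DPM-DC format reads NADH fluorescence rather than 340 nm absorbance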
M1 antagonist – antagonists of rat M1 muscarinic receptor; P08482; CHO-M1 cells, Fluo-4 calcium, ACh EC80 antagonist mode; stronger effect = lower value; B-score at 10 µM; 64,000 tested, 3.4% active; AID 628;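 active = calcium fluorescence response, raw or row-and-column corrected B-score, differing from the plate sample mean either way at a set confidence level, mostly lower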
Target sequence (P08482 whole entry, looked up): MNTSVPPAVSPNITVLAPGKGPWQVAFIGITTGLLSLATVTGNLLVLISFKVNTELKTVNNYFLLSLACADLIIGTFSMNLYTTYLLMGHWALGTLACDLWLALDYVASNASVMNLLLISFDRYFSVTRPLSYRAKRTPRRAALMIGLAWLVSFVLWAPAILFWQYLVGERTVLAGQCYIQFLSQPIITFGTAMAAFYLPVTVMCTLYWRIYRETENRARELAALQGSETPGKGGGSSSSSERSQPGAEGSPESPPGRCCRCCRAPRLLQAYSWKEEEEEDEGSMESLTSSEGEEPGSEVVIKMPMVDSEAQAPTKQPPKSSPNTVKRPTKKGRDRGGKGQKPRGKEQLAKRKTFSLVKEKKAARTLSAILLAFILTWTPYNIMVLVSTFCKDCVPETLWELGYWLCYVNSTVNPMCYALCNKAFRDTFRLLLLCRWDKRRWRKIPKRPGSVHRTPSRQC
M1 ag confirm – rat M1 muscarinic agonism, confirmation; shares compounds with M1 agonist; CHO-M1 cells, Fluo-4 calcium fluorescence, agonist mode; actives lie on both sides; fluorescence change (max-min) at 10 µM; 1,700 tested, 19% active; AID 1488;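 active = fluorescence change differs from the solvent-only DMSO control mean at a set confidence level in both duplicate runs; inconclusive = differs from solvent-only control mean in just one of two runs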;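 also: an EC20 dose of acetylcholine follows compound addition during the same imaging run; raw fluorescence intensity difference in instrument units with no normalization to controls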
M4 ag counter – rat M4 muscarinic agonism, M1 counter-screen; shares compounds with M1 agonist; CHO M4/Gqi5 cells, Fluo-4 calcium fluorescence, agonist mode; actives lie on both sides; fluorescence change (max-min) at 10 µM; 1,700 tested, 9% active; AID 1741;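 active = fluorescence change differing from the plate's solvent-only control wells at 99.7% confidence in both duplicates, whether higher or lower; inconclusive = differs from solvent controls in only one of two duplicates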
Starred values were filed as active, the others as inactive; i = inactive; ? = inconclusive; / = no result given.

SMILES | M1 agonist | Autofluor 339 | mHtt clearance | A340 absorber | NADH enzymes | M1 antagonist | M1 ag confirm | M4 ag counter
CCOc1ccc(C2/C(=C(/O)c3ccc(Cl)cc3)C(=O)C(=O)N2CCCN(C)C)cc1OC (configuration not stated) | 0.61 | 1.1 | / | 1 | 5% | 0.016 | / | /
O=C(CCC1CCCCC1)N1CCN(Cc2ccc3c(c2)OCO3)CC1 | 6.1* | 1.1 | / | 1 | 6% | -0.75 | -12 | ?
CCOc1ccc2nc(N3CCC(C(=O)N4CCN(C(=O)c5ccco5)CC4)CC3)sc2c1 | 2.8* | 1.1 | / | 1 | 7% | -0.37 | ? | -38
Fc1ccc(N2CCN(C(c3cccs3)c3nnnn3C3CCCC3)CC2)cc1 (configuration not stated) | 1.8 | 1.1 | -46 | 1 | 10% | 0.15 | / | /
Cc1ccc(C)c(N2CCN(C(=O)CCCOc3cc(=O)n(C)c4ccccc34)CC2)c1 | 5.9* | 1.1 | -21 | 0.99 | 6% | -0.93 | -18 | -23
O=C(CCn1c(=O)oc2ccccc21)NCCN1CCc2ccccc2C1 | 3.3* | 1.1 | -35 | 1 | 2% | 0.41 | -7.5 | -30
Cc1cccc(-c2nnc3n2N=C(c2ccccc2Br)CS3)c1 | 0.0024 | 1.1 | / | 1.1 | 4% | -0.6 | / | /
O=C1c2ccccc2CC1(Cc1ccccc1)Cc1ccccc1 | / | / | 21 | / | / | / | / | /
O=C(Nc1cccc(F)c1)c1c(F)c(F)c(F)c(F)c1F | 3.7* | 1.1 | 54 | 1 | 5% | -1 | -0.43 | -58
COC(=O)COc1ccc(S(=O)(=O)NCc2ccncc2)cc1 | 2.7* | 1 | / | 1 | 3% | -2* | -18 | ?
CC1(C)N(O)CC(c2cccs2)=[N+]1[O-] | -0.19 | 1.1 | / | 1.1 | 0% | 0.014 | / | /
CCOC(=O)CSC1=C(C#N)C(c2ccc(Cl)cc2)CC(=O)N1 (configuration not stated) | 3* | 1 | 8 | 1 | 6% | 0.98 | -14 | ?
COc1cccc(OC)c1OCCCCCc1c(C)n[nH]c1C | 3* | 1.1 | -7 | 0.99 | 9% | -0.087 | -17 | -44
O=S(=O)(c1ccc(Cl)cc1)n1nnc2ccccc21 | / | / | 3 | / | / | / | / | /
Cc1nnc(NC(=O)C2C3C=CC(O3)C2C(=O)O)s1 (configuration not stated) | 3.4* | 1 | 20 | 1 | 7% | 0.59 | ? | -41
CCOC(=O)C1=C(CSc2nc(C)ccc2C#N)OC(N)=C(C#N)C1c1cccc(OC)c1OC (configuration not stated) | -0.069 | 1.4 | 24 | 1 | 8% | -0.015 | / | /
N#Cc1cc2c(=O)n3ccccc3nc2n(Cc2cccnc2)c1=N | 0.31 | 1.3 | 38 | 1.1 | 0% | -0.041 | / | /
CC1CN(c2nc3c(c(=O)n(C)c(=O)n3C)n2Cc2c(F)cccc2Cl)CC(C)O1 (configuration not stated) | 0.99 | 1.1 | / | 1 | 4% | 0.53 | / | /
O=C(Cn1nnc(-c2ccccc2F)n1)Nc1ccc2c(c1)OCO2 | 5.7* | 1.1 | 22 | 1 | 0% | -0.077 | ? | -62
N#CC1=C(N)N(c2ccccc2)C(c2cccc([N+](=O)[O-])c2)C1(C#N)C#N (configuration not stated) | / | / | 24 | / | / | / | / | /
O=C1CCn2nc(-c3ccc(Cl)cc3)cc2N1 | 1.3 | 1.1 | / | 0.99 | 1% | 0.14 | / | /
COc1ccc2cc(C(=O)NCc3ccco3)c(=Nc3ccc(C(=O)O)cc3)oc2c1 | 2.7* | 1.2 | / | 1 | 3% | -0.02 | ? | -68
CCn1c(C)nc2cc(S(=O)(=O)C(F)(F)C(F)C(F)(F)F)ccc21 (configuration not stated) | 4.7* | 1.1 | / | 1.1 | 4% | -1.9 | -7.4 | ?
CC(=O)c1ccc2cccc3c2c1N=CN3C | / | / | 53 | / | / | / | / | /
CCN(CC)S(=O)(=O)c1ccc(C(=O)OCn2nnc3ccccc3c2=O)cc1 | 6.2* | 1 | 45 | 1 | 8% | 0.22 | -18 | ?
SMILES | M1 agonist | Autofluor 339 | mHtt clearance | A340 absorber | NADH enzymes | M1 antagonist | M1 ag confirm | M4 ag counter
CC(C)Oc1cccc(-c2cc(C(=O)N3CCN(S(C)(=O)=O)CC3)c3ccccc3n2)c1 | 3.6* | 1.1 | 7 | 1 | 3% | 0.09 | ? | -50
CCOC(=O)c1[nH]c2ccccc2c1NC(=O)CN1CCCCC1 | -0.14 | 1.5 | 19 | 1 | 9% | -1.3 | / | /
Cc1cc(-c2ccccc2)n(-c2ccc(C(=O)N3CCN(c4ncccn4)CC3)cc2)n1 | 9.2* | 1.2 | 11 | 1.1 | 2% | -1 | ? | ?
O=C(NCN1C(=O)C2C3C=CC(C3)C2C1=O)Nc1nccs1 (configuration not stated) | -0.055 | 1.1 | -42 | 0.99 | 3% | 0.15 | / | /
Cc1ccc(Cl)cc1N1CCN(C(=O)c2cc3c(=O)n(C)c4ccccc4c3n2C)CC1 | 7.4* | 1.1 | -100 | 1 | 8% | -1.7 | -11 | -56
O=C(CCCn1c(=O)oc2ccccc21)N1CCc2ccccc2C1 | 1.3 | 1.1 | 41 | 1.1 | 3% | 0.33 | / | /
CCOCCCn1c(=NC(=O)c2ccc(OC)c(OC)c2)c(C#N)cc2c(=O)n3cccc(C)c3nc21 | / | / | -4 | / | / | / | / | /
O=C(NCc1cccs1)Nc1ccc2c(c1)OCO2 | 3.1* | 1.1 | 56 | 1 | 1% | 0.11 | ? | -52
O=C(CCCCCn1c(=O)[nH]c2ccccc2c1=O)N1CCN(Cc2ccc3c(c2)OCO3)CC1 | 3.7* | 1.2 | -15 | 0.98 | 4% | -1.3 | -13 | -35
O=S(=O)(NCc1ccncc1)c1ccc(Br)s1 | 3.7* | 1.1 | / | 1.1 | 1% | -1.8 | 6.2 | -23
O=C(NCc1ccccn1)Nc1ccc2c(c1)OCO2 | 0.12 | 1.1 | / | 0.99 | 2% | -0.19 | / | /
CCOC(=O)c1ccccc1NC(=O)Cn1cnc2c(cnn2-c2ccccc2)c1=O | 0.25 | 1.1 | -7 | 0.99 | 5% | 0.17 | / | /
NS(=O)(=O)c1ccc(CCNc2ncnc3sccc23)cc1 | 3.1* | 1.2 | 39 | 1.1 | 2% | 0.47 | 0.13 | -15
Cc1cccc(N2CCN(C(=O)Cn3sc4nc(C)cc(C)c4c3=O)CC2C)c1 (configuration not stated) | 5.3* | 1.2 | i | 1.1 | 9% | -0.62 | -24* | -67*
CCOc1ccc(Nc2ncnc3c2cnn3-c2ccccc2)cc1 | 3.2* | 1.5 | / | 1.1 | 1% | -0.04 | -19 | ?

Compound activity (PubChem BioAssay)
